# Results from PubChem BioAssay AID1992 (Sanford-Burnham Center for Chemical Genomics, 2009).
# In all, about 50,000 compounds went through this assay and about 350 (0.7%) were called active. No stated cut-off is given here; in the data, active means inhibition above about 60%; inactive means the rest. The sample as a whole holds a higher share of actives than the screen did.
# Target: Dual specificity protein phosphatase 3 (Homo sapiens) (UniProt P51452)
# Test: VHR1 phosphatase inhibitors, primary screen, biochemical, colorimetric, HTS (AID 1992)
# Conditions: recombinant VHR phosphatase, colorimetric substrate read-out; at 20 µM; stronger effect = higher value
# Dual specificity protein phosphatase 3 (Homo sapiens), sequence (P51452 whole entry, looked up): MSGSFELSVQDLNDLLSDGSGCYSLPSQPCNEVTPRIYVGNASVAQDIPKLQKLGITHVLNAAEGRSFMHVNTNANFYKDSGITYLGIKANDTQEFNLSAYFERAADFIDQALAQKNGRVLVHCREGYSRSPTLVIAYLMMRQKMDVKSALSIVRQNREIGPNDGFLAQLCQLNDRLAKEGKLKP
row,SMILES,inhibition
1,O=C1/C(=C/c2ccc(-c3ccc(Cl)cc3C(=O)O)o2)Sc2ccccc21,15.2% (inactive)
2,CCOc1ccc(-c2cc(C(=O)Nc3ccncc3)c3ccccc3n2)cc1,-20.9% (inactive)
3,COc1ccc(NC(=O)c2cccc(Cl)c2Cl)cc1OC,1.3% (inactive)
4,O=C1NC(=O)C(=Cc2cccc(OCc3ccccc3)c2)C(=O)N1,-24.8% (inactive)
5,Cc1cc(C)cc(OCCCCNC(C)(C)C)c1,-33.4% (inactive)
6,Cc1ccc2c(c1)C(c1ccccc1[N+](=O)[O-])CC(=O)N2 (configuration not stated),-4.5% (inactive)
7,CC1=NN(c2ccc(S(N)(=O)=O)cc2)C(=O)/C1=C\c1ccc(-c2ccc(C(=O)OC(C)C)cc2)o1,-1.6% (inactive)
8,CC1=C(C(=O)OCc2ccccc2)C(c2ccc(C(F)(F)F)cc2)CC(=O)N1 (configuration not stated),8.1% (inactive)
9,O=C1C=CC2=C3Oc4c(ccc5cc(O)ccc45)C(c4ccccc4C(=O)O)C3C=CC2=C1 (configuration not stated),85.5% (active)
10,CC1CCCC(C)C1NC1=C(Cl)C(=O)c2ccccc2C1=O (configuration not stated),-2.5% (inactive)
11,Fc1cnc(NN=Cc2cccs2)nc1N1CCOCC1,-10.8% (inactive)
12,Cc1cccc(OCCOc2cccc(/C=N/n3cnnc3)c2)c1,112% (active)
13,CC(C)c1ccc(NC(=O)CN(c2ccc(Oc3ccccc3)cc2)S(C)(=O)=O)cc1,-26.4% (inactive)
14,COC(=O)C1=C(C)N=c2s/c(=C\c3cc(OC)c(OC)cc3[N+](=O)[O-])c(=O)n2C1c1ccccc1 (configuration not stated),-6% (inactive)
15,COc1ccccc1/C=N/NC(=O)CCc1c(C)n[nH]c1C,-1.8% (inactive)
16,O=C(Nc1cccc(O)c1)c1cccnc1,-14.8% (inactive)
17,CCOc1ccc(N2C(=O)NC(=O)/C(=C/c3ccc(-c4ccccc4[N+](=O)[O-])o3)C2=O)cc1,19% (inactive)
18,Cc1cc2c(cc1C)NC(CC(=O)Nc1ccccc1C(F)(F)F)C(=O)N2 (configuration not stated),-0.3% (inactive)
19,COc1ccc(C2CC(c3ccccc3)=NN2c2ccccc2OC)cc1 (configuration not stated),8.3% (inactive)
20,Cc1ccc(N2C(=O)/C(=C/N3CCOCC3)c3ccccc3C2=O)cc1,13.6% (inactive)
21,COc1ccccc1OCCCCOc1c(C)cccc1C,27.1% (inactive)
22,CC1(C)CC(NC(=O)c2ccccc2C(=O)O)CC(C)(C)N1,-26.8% (inactive)
23,Cc1ccc(S(=O)(=O)N(Cc2ccccc2)c2ccccc2C(=O)NC2CCCC2)cc1,-20.6% (inactive)

row,SMILES,inhibition
1,O=C(NCc1ccccn1)Nc1ccc(Cl)cc1,25.4% (inactive)
2,O=C(O)CCC(=O)Nc1cc(Cl)cc(Cl)c1,11.1% (inactive)
3,O=C(NN1CCOCC1)c1cccc(F)c1,-10.6% (inactive)
4,Cc1ccc(/C=N/c2nc3ccc(Br)cc3s2)c(O)c1,-5% (inactive)
5,CCCOc1ccc(C(=O)Nc2ccc(N(CC)CC)cc2)cc1,-10.9% (inactive)
6,O=C(O)c1cc(-c2ccc(C=C3C(=O)c4ccccc4C3=O)o2)ccc1O,9.3% (inactive)
7,CCOc1cc(/C=N/n2cnnc2)ccc1OCCOc1ccccc1C,-20.4% (inactive)
8,COc1ccc(C(=O)NC2CC(C)(C)NC(C)(C)C2)cc1OC,-52.9% (inactive)
9,COc1ccc(OC(C)C(=O)NCCc2nc3ccccc3[nH]2)cc1 (configuration not stated),-9.3% (inactive)
10,O=C1N/C(=N\N=C\c2ccccc2O)SC1Cc1cccc(C(F)(F)F)c1 (configuration not stated),-19.6% (inactive)
11,CCOC(=O)C1=C(O)CSC1=Nc1cccc(Cl)c1,-1.6% (inactive)
12,O=C1c2cccc3cc(Br)cc(c23)C(=O)N1Nc1ccccc1,-21.6% (inactive)
13,CCOC(=O)CCCN1C(=O)/C(=C/c2ccccc2)SC1=S,-3.8% (inactive)
14,O=C(NCCN1CCOCC1)c1cc2nc(-c3ccc([N+](=O)[O-])cc3)cc(C(F)(F)F)n2n1,-23.4% (inactive)
15,O=c1[nH]c(=O)n(-c2ccc(Cl)cc2)c(O)c1/C=C1/C=CC=N1,37.9% (inactive)
16,CC12CCC(CC1=O)C(C)(C)N2 (configuration not stated),-18.3% (inactive)
17,CC(=O)N(C1=C(Cl)C(=O)c2ccccc2C1=O)c1cccc(Br)c1,84.5% (active)
18,Cc1cc(/C=C2/NC(=O)NC2=O)c(C)n1-c1ccc(Cl)cc1,-8.6% (inactive)
19,Cc1ccc(/C=C2/C=C(c3ccccc3)OC2=O)o1,74.2% (active)
20,CCOC(=O)c1c(N2C(=O)C3CC(C)=C(C)CC3C2=O)sc2c1CCCC2 (configuration not stated),-3.1% (inactive)
21,CC1=NN(c2ccc(S(N)(=O)=O)cc2)C(=O)/C1=C\c1ccc(-c2ccc(Cl)c(C(=O)O)c2)o1,-1.9% (inactive)
22,COc1ccc(CN=CC2=C(O)CC(c3ccccc3)CC2=O)cc1 (configuration not stated),15.4% (inactive)
23,Cc1cc(C=C2C(=O)NC(=S)NC2=O)c(C)n1-c1ccc(F)cc1,0.6% (inactive)

row,SMILES,inhibition
1,CC(C)(C)c1ccc(/C=N/NC(=O)Cc2cccc3ccccc23)cc1,-3.8% (inactive)
2,Cc1cc(NC(=O)C2CCCCC2)cc(C)c1O,-10.1% (inactive)
3,Cc1cc(C)c2cccc(NC(=S)NC(=O)c3cccc([N+](=O)[O-])c3)c2n1,-0.4% (inactive)
4,O=C(Nc1c(Cl)cccc1Cl)c1ccc(Cl)c(Cl)c1,-2% (inactive)
5,COc1ccc(C(=O)Nc2ccc3oc(-c4cc(Cl)c(OC)c(Cl)c4)nc3c2)cc1OC,45.4% (inactive)
6,COc1ccc(C2=C/C(=C/c3cccc(OC)c3OC(C)=O)C(=O)O2)cc1,2.4% (inactive)
7,CCN(CC)c1ccc(NC(=O)c2oc3ccccc3c2C)cc1,7.4% (inactive)
8,CCc1ccc(NC(=O)C(=O)NCCN2CCOCC2)cc1,12.8% (inactive)
9,COc1cccc(OCCOc2cccc(/C=C3/SC(=S)N(Cc4ccccc4)C3=O)c2)c1,112% (active)
10,O=C(Nc1cccc(Br)c1)C(=O)NC1CCCC1,-18.7% (inactive)
11,COc1ccc(C2C(C(=O)/C=C/c3ccccc3)=C(O)C(=O)N2CCCCCC(=O)O)c(OC)c1 (configuration not stated),29.2% (inactive)
12,Cc1c(N(C(=O)c2cccc(Cl)c2)C(C)C)c(=O)n(-c2ccccc2)n1C,-7.9% (inactive)
13,CCCCCOC(=O)CSc1nnc(-c2ccccc2Cl)o1,-27.4% (inactive)
14,O=C(Nc1ccccc1C(=O)O)c1ccc(NC(=O)c2cccs2)cc1,-7.6% (inactive)
15,COc1ccc(/C=C2/SC(=S)N(Cc3ccccc3)C2=O)cc1OC,-6.8% (inactive)
16,Cc1ccc(S(=O)(=O)NCCNS(C)(=O)=O)cc1[N+](=O)[O-],-9.6% (inactive)
17,COc1ccc(N2C(=O)C3C(C2=O)C2C=CC3C23CC3)cc1 (configuration not stated),-13% (inactive)
18,COc1ccc(NC(=O)/C=C/c2cccc([N+](=O)[O-])c2)cc1,-2.5% (inactive)
19,C=C(C)COc1ccc2oc(-c3ccccc3)c(C(=O)O)c2c1,-5.7% (inactive)
20,CCOC(=O)c1c(NC(=O)Cc2ccc(Cl)cc2)sc(C(=O)Nc2ccccc2OC)c1C,103% (active)
21,Cc1ccccc1NCC(=O)N/N=C\c1cc([N+](=O)[O-])cc(Br)c1O,31.8% (inactive)
22,Nc1ccc2nc(Sc3nc4ccc([N+](=O)[O-])cc4s3)sc2c1,-10.9% (inactive)
23,Cc1ccc(NC(=O)CC2Nc3cc(C)c(C)cc3NC2=O)cc1 (configuration not stated),33.7% (inactive)

row,SMILES,inhibition
1,Cc1cc(C)c2nc3s/c(=C\c4ccc(-c5ccccc5C(=O)O)o4)c(=O)n3c2c1,69.3% (active)
2,CCOC(=O)c1c(NC(=O)Cc2ccc(Cl)cc2)sc(C(=O)Nc2cccc(OC)c2)c1C,-1.7% (inactive)
3,O=C(NCCCn1ccnc1)c1ccccc1[N+](=O)[O-],5.9% (inactive)
4,COc1ccc(/C=C2/C(C)=C(C#N)c3nc(N)c(C#N)c(C)c32)cc1OC,24% (inactive)
5,C=CCc1ccccc1OCCOc1c(I)cc(/C=C2/SC(=S)N(C)C2=O)cc1OC,-23.1% (inactive)
6,COc1ccc(/C=N/NC(=O)C2CC2)c(OC)c1OC,-32.4% (inactive)
7,CCOC(=O)C1=C(O)CSC1=Nc1ccc(F)cc1,104% (active)
8,COC(=O)C(=C/C=C/N(C)C)C(=O)OC,-1.7% (inactive)
9,O=C(NCCCn1ccnc1)c1cc2c(ccc3ccccc32)oc1=O,-14.2% (inactive)
10,CC1=NN(c2cccc(Cl)c2)C(=O)/C1=C\c1c(C)[nH]n(-c2ccccc2)c1=O,-29.9% (inactive)
11,Cc1cc(C)c2nc3s/c(=C\c4ccc(N(C)C)cc4)c(=O)n3c2c1,-22.7% (inactive)
12,C/C(=N/NC(=O)c1ccccc1C)c1ccc(NC(=O)C(F)(F)F)cc1,-15.5% (inactive)
13,Cc1onc(-c2c(Cl)cccc2Cl)c1C(=O)Nc1sc2c(c1C(N)=O)CCCC2,-46.5% (inactive)
14,CCCCOc1ccc(/C=C2/C=C(c3ccccc3)OC2=O)cc1,21.2% (inactive)
15,Clc1cccc(CN2CCN(C3CCN(Cc4ccccc4)CC3)CC2)c1,-6.2% (inactive)
16,Cc1cc(Br)cc(/C=N/NC(=O)c2cncc(Br)c2)c1O,-16.6% (inactive)
17,CC1=NN(c2ccc(S(N)(=O)=O)cc2)C(=O)/C1=C\c1ccc(-c2cc([N+](=O)[O-])ccc2C)o1,77.1% (active)
18,CCOC(=O)c1ccc(NC(=O)c2cc(OCC)cc(OCC)c2)cc1,-14.7% (inactive)
19,CC(=O)Oc1ccc(/C=C2\C=C(c3ccc(Br)cc3)OC2=O)c(OC(C)=O)c1,5.9% (inactive)
20,COc1ccc(C(=O)/C=C/Nc2cccc(Cl)c2Cl)cc1,3.3% (inactive)
21,C/C(=N\NC(=O)c1cccc(Cl)c1)c1ccccc1O,-3.8% (inactive)
22,CCOC(=O)c1c(NC(=O)c2ccc(OC)c(OC)c2)sc(C(=O)Nc2ccc(C)cc2C)c1C,-18.8% (inactive)
23,COc1ccccc1OCCOc1ccc(/C=N/n2cnnc2)cc1,14.5% (inactive)
